Test results from the supplement of paper PMC6555819.

Test system: LXRb:RXRa (NR concentration 270 nM, RXRa partner concentration 90 nM)
Assay: PBM binding z-score (relative to random genomic background probes); higher = stronger binding; sequences stand for … in GC…GCGATTGACAGCGTAGAATGAAGG
Procedure, shortened: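 Regression normalization was applied to scanned fluorescence from custom Agilent 4×180K protein-binding microarrays. Before scanning, arrays were incubated 1 h with ligand-free nuclear receptor dimers, and binding was detected with antibodies against each partner (one per run). Binding z-scores use the random background probes as reference.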

Sequence	PBM binding z-score
TCGAGTAGGTTACCAATGAGGCATTCAGCTTTCT	0.0718
CCTAGTTGGTGAAGGTCACACACGCTATAGGTAC	3.42
CCTCGGAGGCCAACAGGAGGTCAGAGCTGCCAGA	1.58
CCTACTGGGCCAAAGGTCATTGAATCCAATGCTC	4.91
AGTCAACGTTCACTAGGTAACGTAAGATTCAGCT	-0.00739
ACTATTAGTTGAGACGAGGGCAACCGATAGGTTG	0.22
GCATATAGTTAATACAAGGTGAAAGTCCGATTGT	0.44
TCTAGTTGGTCATAGGTCACACACTCGAAATGCG	3.31
TGTCAAAGTTCAAAGGTAACGTAAGTATCCACAC	4.83
CCTTACGGGTCACTAACAGGTTATAGCATTTGGA	3.4
CGAACTAGGTCAAGGACAGAGAATCTCCGCACGC	1.25
GGAACGAGGGCAAAGTTGATACCATCTGTCGACG	1.17
ATCGAAAGGTCGAAGGTGGGTATACCCACCCGAA	2.34
TAGCCTAGGTCATTCACGGGCCAGTATAGAAAGC	2.48
AATACAGGGTCATCGTAGGACAGAGTACGCACAG	4.91
TCATATAGTTAAACAGGTGAAAGTCCGTAAGTTA	1.1
CCAGACACGTGAGAAGGTAACTCAGCCTCGATTA	-0.3
CATCCAAGGTCAATGCTAGGTCAGTGAAAGCATT	4.42
CCTACGGGGCCATCAGGTCATTGATATCAACGTT	1.91
CCTACTGGGCCAATGGTCATTGATTCCAATGCTC	-0.531

Sequence	PBM binding z-score
AATACAGGGTCATCGTAGGCCAGAGTGCGCACAG	4.75
ATCTCTACGTAACCAAGTTCAGTGAATGCCGAAC	0.389
TATACAGGGTCAAAGGCCAGAGGACGAATGTCGA	4.72
TGAATGAGATTAAAGATCAGGGAACGTGGCGTCG	-0.322
GATACAGGGTCAGCTAGAGGCCAGAGAATGGAAA	2.73
ATACCAAGGTGATCGTGAGCTCGTTGATACTAAC	0.0963
CAAACTAGGTCAACGGAAGGTCAAAGTCCGCATG	5.09
CAGCCTAGGTCAGGGCCAGTATGGGAGGAACGTT	0.176
ACAGACCGGTGAGTGAAGGTAACTCAGCTGGACG	-0.711
TCTTGTAGATCAACATGAGGTTAAGAAAGATCGA	1.19
TAGCCTCGGTCATGGGCCAGTATACCACGCGAAC	-0.073
CCTACTGGGCGATCAGGTCATTGATATCAACGTT	0.798
CCATACAGGTGAGAAGGTAACTCAGCCTCGATTA	0.309
TTACCAAGGTGAAAGGTCGCTGATGCACGCCTTG	2.24
GCGACTGTGGCAAAGCAGGTTACCATAAGGTTGG	-0.511
TGAATGAGGTTATACGATCAGGGAACGTTGCAAA	1.05
CCTAGCAGGCCAATCTGGGTCAATCAAGGCTTGA	0.742
GCTTACGGGGCAAAGGTTATAGCATGAATAGAAT	3.48
TCTTGTAGATCAACAGGAGGTTAAGGAAGATCGA	0.484
TCAGACAGGTGAAGGTAACTAAGGTACGCAGTCG	1.44
